Screening results from PubChem BioAssay.
IDE exosite inh: exo-site inhibitors of human IDE, primary screen, biochemical, fluorescence anisotropy, probe displacement | purified IDE, FL-6b probe fluorescence polarization; hits give low values | z-score at 20 µM | actives 6.3% (n = 17,000) | AID 1259349, 2017;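 active = z-score of -3 or lower, meaning strong loss of probe binding signal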;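 note: His-tagged human IDE residues 42-1019 made in E. coli with 30 nM FL-6b probe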
Large screens that a line does not name were inactive. This is one part of a sample in which hits are shown more often than they occur.

CCC(=O)NC[C@H]1N[C@H](CO)[C@@H]1c1ccc(-c2cccnc2)cc1	none
C[C@H]1CCCCO[C@@H](CN(C)CC2CCCCC2)[C@@H](C)CN([C@@H](C)CO)C(=O)c2cc(NS(C)(=O)=O)ccc2O1	none
CCN1CC(=O)N2[C@H](C1)[C@@H](c1ccc(-c3ccccc3F)cc1)[C@@H]2CO	none
CCC(=O)N1CCCCN2[C@H](CO)[C@@H](c3ccc(-c4cccc(C(=O)N(C)C)c4)cc3)[C@@H]2C1	none
COCC(=O)N1CC(=O)N2[C@@H](CO)[C@H](c3ccc(-c4ccccc4F)cc3)[C@@H]2C1	none
CC(=O)N1CC(=O)N2[C@H](CO)[C@H](c3ccc(-c4ccc(C(=O)N(C)C)cc4)cc3)[C@@H]2C1	none
CCC(=O)N1[C@H](CNC(=O)COC)[C@@H](c2ccc(-c3ccccc3)cc2)[C@@H]1CO	IDE exosite inh -3.46
CS(=O)(=O)N1CC(=O)N2[C@H](CO)[C@@H](c3ccc(C#CCC4CCCC4)cc3)[C@@H]2C1	none
COc1cccc(-c2ccc([C@@H]3[C@@H](CO)N4CCCCN(S(=O)(=O)c5cccs5)C[C@@H]34)cc2)c1	IDE exosite inh -3.16
CC(C)NC(=O)N1CCCCN2[C@@H](CO)[C@@H](c3ccc(Br)cc3)[C@@H]2C1	none
OC[C@@H]1[C@@H](c2ccc(-c3cccnc3)cc2)[C@H]2CN(CC3CC3)CCCCN12	none
COCC(=O)NC[C@H]1N[C@H](CO)[C@H]1c1ccc(-c2ccccc2F)cc1	IDE exosite inh -3.27
CCc1cnc(N2[C@H](C#N)[C@@H](c3ccc(C#Cc4ccccc4F)cc3)[C@@H]2CO)s1	none
CCS(=O)(=O)N(C)C[C@@H]1N[C@H](CO)[C@@H]1c1ccc(-c2ccccc2F)cc1	none
CCCC#Cc1ccc([C@H]2[C@@H](CO)N(C(=O)C3CCCC3)[C@H]2C#N)cc1	none
C[C@H](CO)N1C[C@H](C)[C@H](CN(C)C(=O)c2ccccc2)Oc2ncc(C#Cc3ccccc3)cc2C1=O	none
Cc1ccccc1-c1ccc([C@@H]2[C@@H](CO)N3CCCCN(C(=O)NC4CCCC4)C[C@H]23)cc1	IDE exosite inh -15
N#C[C@H]1[C@@H](c2ccccc2)[C@@H](CO)N1C(=O)c1ccc2c(c1)OCO2	none
O=C(Cc1ccccn1)N1CC(=O)N2[C@@H](CO)[C@H](c3ccc(-c4ccccc4)cc3)[C@@H]2C1	none
COc1cccc(-c2ccc([C@H]3[C@H](CO)N4CCCCN(C(=O)c5ccc(F)cc5)C[C@@H]34)cc2)c1	none
Cc1ccccc1S(=O)(=O)N1CCCCN2[C@H](CO)[C@H](c3ccc(-c4cccnc4)cc3)[C@H]2C1	none
O=S(=O)(Cc1ccccc1)N1CCCCN2[C@H](CO)[C@@H](c3ccc(-c4cccnc4)cc3)[C@@H]2C1	none
OC[C@@H]1[C@H](c2ccc(-c3cccnc3)cc2)[C@H]2CN(CC3CC3)CCCCN12	none
COc1ccccc1-c1ccc([C@H]2[C@@H](CO)N[C@@H]2CNC(=O)C2CCCC2)cc1	IDE exosite inh -11
CC(C)C#Cc1ccc([C@H]2[C@H](CO)N3C(=O)CN(C(=O)c4ccc5c(c4)OCO5)C[C@@H]23)cc1	none
